# From PubChem BioAssay (Tox21)
# Inconclusive results are not listed. Where a structure was tested more than once in an assay, its records may differ in their call. Activity calls are given as the source filed them. Calls follow the shape of the dose curve; as a rule, active = well fitted activation curve with a large enough effect in the repeat runs; inconclusive = weak or mixed curves, or effect the other way; inactive = no such curve, though single readings can be large or run the other way.
# Assay: qHTS assay to identify small molecule agonists of the estrogen related receptor signaling pathway with the pleiotropic PPARgamma coactivator (PGC) from Tox21 10K library (AID 1224842); also: nearly all actives have a fitted effect of over 15% in size
# Details: PGC/ERR reporter cell line, luciferase ONE-Glo, 18 h; series mostly up to 92.4 µM; activation: at the top concentration
# Description: National Center for Advancing Translational Sciences [NCATS] NIH Chemical Genomics Center [NCGC] U.S. Environmental Protection Agency [EPA] National Institutes of Environmental Health Sciences [NIEHS] National Toxicology Program [NTP] Assay overview: Estrogen related receptors (ERRs), the first orphan nuclear receptors discovered, play an important role in the control of cellular energy metabolism. ERRs are required for high-energy production in response to the environmental challenges. The pleiotropic PPARgamma coactivator (PGC) is a major partner of ERR and a key regulator in energy homeostasis. Together they have been implicated in the etiology of metabolic disorders such as Type 2 diabetes and metabolic syndrome. ERR-alpha was also identified as an adverse marker for breast cancer progression; ERR-alpha-positive tumors have a poor prognosis. To screen and to identify environmental compounds that perturb the PGC/ERR signaling pathways could provide valuable information for potential therapeutic or preventive measures in the treatment of metabolic disease. For identifying PGC/ERR agonists, PGC/ERR cell line (provided by NTP) has been used to screen Tox21 10K library.
# Assay Protocol Summary: The PGC/ERR cells were dispensed at 2,000 cells/5 ul/well in 1536-well white plates using a Multidrop dispenser. After the assay plates were incubated at a 37 C/5% CO2 incubator for 6 hours, 23 nL of compounds dissolved in DMSO, positive and negative controls or DMSO only was transferred to the assay plate by a pin tool. The plates were incubated at 37 C for 18 hours. 4 ul/well of One-Glo reagent was added into the assay plates using a Flying Reagent Dispenser. After 30-minute incubation at room temperature, the luminescence intensity in the plates was measured using a ViewLux plate reader.
# % is scaled to controls: 0 for no effect and ±100 for the full control effect; potency is read from the fitted curve at half-maximal effect.
SMILES,activation,Potency
CCCCCCCC(=O)OCC,0.708% (inactive),
O[C@@H](c1cc(C(F)(F)F)nc2c(C(F)(F)F)cccc12)[C@H]1CCCCN1,-5.76% [at 42.5 µM] (inactive),
C=CC(=C)CC/C=C(\C)CCC=C(C)C,0% [at 19 µM] (inactive),
CC(C)N=C(N)/N=C(\N)Nc1ccc(Cl)cc1,-4.98% [at 42.5 µM] (inactive),
CCc1c(C(=O)O)c(=O)cnn1-c1ccc(Cl)cc1,0.46% (inactive),
CCCCOCC,0.639% (inactive),
C=C(c1ccc(C(=O)O)cc1)c1cc2c(cc1C)C(C)(C)CCC2(C)C,,inactive
Oc1ccc(-c2ccc(O)cc2)cc1,5.77% (inactive),
COc1ccc2sc(C(=O)Nc3nnn[nH]3)c(OC(C)C)c2c1,-29.5% (inactive),
CC(=O)OC(OC(C)=O)c1ccc([N+](=O)[O-])o1,-40.1% (inactive),
CCC(C)c1cc([N+](=O)[O-])cc([N+](=O)[O-])c1OC(=O)OC(C)C (stereo not given),-10.1% (inactive),
C[C@@H]1CC[C@H]2C(C)(C)[C@H]3C[C@@]12CC[C@@]3(C)O,-9.04% (inactive),
CCNc1nc(NC(C)CC)nc(OC)n1 (stereo not given),4.48% (inactive),
Cc1cc2c(C(C)C)c(O)c(O)c(C=O)c2c(O)c1-c1c(C)cc2c(C(C)C)c(O)c(O)c(C=O)c2c1O,-18.2% [at 42.5 µM] (inactive),
CO[Si](CCC1CCC2OC2C1)(OC)OC (stereo not given),0.387% (inactive),
CCOCOCC,0.414% (inactive),
CN1CCN(C2Cc3ccccc3Sc3ccc(Cl)cc32)CC1 (stereo not given),4.72% [at 42.5 µM] (inactive),
CC(COC(=O)c1ccccc1)OC(=O)c1ccccc1 (stereo not given),4.93% (inactive),
O=C1c2c(O)ccc([N+](=O)[O-])c2C(=O)c2c([N+](=O)[O-])ccc(O)c21,-38% (inactive),
CCCCCCCOC(=O)c1ccccc1C(=O)OCCCCCCC,0.116% (inactive),

SMILES,activation,Potency
CCN=c1cc2oc3cc(NCC)c(C)cc3c(-c3ccccc3C(=O)OCC)c-2cc1C,,inactive
CCC(C)C(=O)OC (stereo not given),-2.41% (inactive),
CCCCCCCCCCCCCOP(=O)(O)O,1.38% (inactive),
O=Nc1ccc(NO)cc1,-0.118% (inactive),
CC(C)(C)c1n[nH]c(=O)n(N)c1=O,-3.05% (inactive),
O=S(=O)(O)c1cc(S(=O)(=O)O)c2ccc3c(S(=O)(=O)O)cc(S(=O)(=O)O)c4ccc1c2c43,0.18% [at 19 µM] (inactive),
C[Si](C)(C)Cl,1.52% (inactive),
N[C@@H](CSSC[C@H](N)C(=O)O)C(=O)O,4.81% [at 0.349 µM] (inactive),
COC(=O)C1=C(C)NC(C)=C(C(=O)OCCCN2CCC(c3ccccc3)(c3ccccc3)CC2)C1c1cccc([N+](=O)[O-])c1 (stereo not given),-31.9% [at 42.5 µM] (inactive),
O=C(c1ccccc1)c1cc(Cl)ccc1O,0.319% (inactive),
CC(=O)Oc1ccc(C2(c3ccc(OC(C)=O)cc3)C(=O)Nc3ccccc32)cc1,3.65% [at 42.5 µM] (inactive),
C#CC(O)CCC (stereo not given),-0.612% (inactive),
CC(C)(C)c1cc(/C=C2\SC(=N)NC2=O)cc(C(C)(C)C)c1O,-18.6% (inactive),
CCN1CCN(c2cc(-c3ccc(F)cc3)c3c(n2)CCCCCC3)CC1,-0.232% [at 19 µM] (inactive),
c1cc[nH]c1,0.0767% (inactive),
NC(=O)c1ccccc1N,1.52% (inactive),
CC[N+](CC)(CC)Cc1ccccc1,0.0093% (inactive),
S=P(N1CC1)(N1CC1)N1CC1,-15.4% (inactive),
c1ccc(Nc2cccc3ccccc23)cc1,,15.6 µM (active) and inactive
CCc1cccc(CC)c1N(COC)C(=O)CS(=O)(=O)O,-0.203% (inactive),
